Sampled rows, rich in hits. Any-hit rate of the full collection: about 4.2%.
D1 PAM = Potentiators of Human D1 Dopamine Receptor: qHTS; D(1A) dopamine receptor (Homo sapiens), P21728; HEK293 TREx D1 cells, calcium flux, dopamine EC20 potentiation; potentiation, % at 10 µM; 360,000 tested, 0.036% active; AID 504651, 2011; in the data active = potentiation above about 30%; also: 0% is about no effect
TRPV1 PAM = HTS Assay for Compounds that Act as Potentiators of the Vanilloid Receptor 1. Transient receptor potential cation channel subfamily V member 1 (Homo sapiens), Q8NER1. TRPV1-expressing cells, Fluo-8 calcium influx, capsaicin EC20 potentiation. potentiation, % at 8.33 µM. 320,000 tested, 0.02% active. AID 540277, 2011; in the data active = potentiation above about 80%; inconclusive = between about 30% and that limit; also: 0% is about no effect
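Fluo-8 calcium influx in TRPV1-expressing cells, kinetic read (ex 480/em 520 nm). Compound added and read 3 min for agonist activity, followed by capsaicin at EC20 final and 2 min further read for enhancement.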
D1 agonist = Allosteric Agonists of the Human D1 Dopamine Receptor: qHTS | HEK293 T-REx D1 cells, calcium flux, agonist mode | activation, % at 2 µM | 360,000 tested, 1% active | AID 504660, 2011; in the data active = activation above about 30%; also: 0% is about no effect
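Agonism was scored from calcium flux recorded over 180 s (1 read/s) after pintool compound addition, following a 10-cycle baseline. Cells were inducible force-coupled HEK293 TREx D1, plated overnight at 30 C and loaded with no-wash calcium dye.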
TRPV1 agonist = HTS Assay for Compounds that Act as Agonists of the Vanilloid Receptor 1; Transient receptor potential cation channel subfamily V member 1 (Homo sapiens), Q8NER1; TRPV1-expressing cells, Fluo-8 calcium influx, agonist mode; activation, % at 8.33 µM; 320,000 tested, 0.19% active; in the data active = activation above about 80%; inconclusive = between about 30% and that limit; also: 0% is about no effect
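TRPV1-expressing cells were cultured overnight at 35.5C and loaded with Fluo-8 calcium dye for 40 to 90 min at room temperature. After a 10 s baseline, compound was added and calcium influx was read kinetically for 3 min (ex 480/em 520 nm).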
D1 antagonist = Antagonist of Human D 1 Dopamine Receptor: qHTS; AID 504652, 2011; HEK293 TREx D1 cells, calcium flux, dopamine EC80; active compounds read low; D(1A) dopamine receptor (Homo sapiens), P21728; 360,000 tested, 3.2% active; activity change, negative = inhibition, % at 10 µM; in the data active = activity change below about -30%; also: % is scaled to controls: 0 for no effect and ±100 for the full control effect
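Calcium flux readout: force-coupled, inducible Hek293 Trex D1 line, cells induced overnight at 30 C with tetracycline, dye-loaded 30–90 min at RT. Antagonism scored against EC80 dopamine challenge given 180 s after compound.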
* hit, by the source's call; u = inconclusive; x = no result given; ! = not confirmed by another sample.

SMILES	D1 PAM	TRPV1 PAM	D1 agonist	TRPV1 agonist	D1 antagonist
Cc1cc(OCC(=O)Nc2cccc(S(=O)(=O)NC3=NCCCCC3)c2)ccc1Cl	-2	5	5	10	-31*
CCOC(=O)c1c(C)[nH]c(C)c1S(=O)(=O)N1CCC(C(=O)NCc2ccc(F)cc2)CC1	-1	x	2	x	0
CC(C)OCc1cc(CN2CCN(c3ccccc3)CC2)c(O)c2ncccc12	-3	x	-2	x	0
Cc1ccc(OCCN2CCN(C)CC2)c([N+](=O)[O-])c1	0	4	4	-5	-38*
O=C1COc2ccc(S(=O)(=O)Nc3ccc4c(c3)OCO4)cc2N1	1	-5	6	14	-32*
CCn1c(C)c(C(C)=O)c(N2CCCCC2)nc1=S	-16	7	4	-1	-89*
CC1c2ccccc2SC(CCCN(C)C)c2ccccc21 (stereo not given)	-1	0	48*	9	-48*
Nc1nc(Cl)nc2c1ncn2C1CC(O)C(CO)O1 (stereo not given)	-5	13	-1	-1	9
CC(Cc1ccccc1)NC(=O)/C=C/c1ccc([N+](=O)[O-])cc1 (stereo not given)	-3	-18	4	u	-8
O=S(=O)(NCCc1csc2nc(-c3ccc(Cl)cc3)nn12)c1ccc2c(c1)OCCO2	-2	x	13	x	x
CCOc1ccc2ccccc2c1/C=N/n1cncn1	4	1	13	-4	-47*
Cc1ccc(CNC(=O)c2cc(=O)c3ccc(C)cc3o2)cc1	-2	-9	5	4	-2
COc1ccc(NC(=O)C(OC(=O)CNC(=O)c2ccccc2)c2ccccc2)cc1Cl (stereo not given)	3	x	3	x	12
COc1cccc(C(=O)c2c(N)c(-c3nc(-c4ccccc4)cs3)c3ccccn23)c1	2	x	8	x	-43*
COc1cc(Cl)c(S(=O)(=O)NCCN2CCOCC2)cc1Cl	1	4	2	-5	0
COc1ccc(N2CCN(C(=O)CCn3c(=O)c4cccn4c4cccnc43)CC2)cc1	-5	x	1	x	1
CCSc1nnc(NC(=O)Cc2ccc(OC)cc2)s1	-9	6	0	1	-47*
CCOC(=O)c1ccc(N2CCN(c3cccc(Cl)c3)CC2)c(NC(=O)Nc2ccc(Cl)cc2)c1	0	x	0	x	18
CCC(C)NC(=O)c1cn(CC)c2ccc(S(=O)(=O)N(C)C)cc2c1=O (stereo not given)	-1	-18	2	u	-5
CCCNC(=O)COC(=O)c1cccnc1Nc1ccccc1F	-4	-27	0	u	-32*
COc1ccc(OCCSc2nnc(CCNC(=O)c3ccc(Cl)c(Cl)c3)n2C)cc1	-5	-2	1	-1	-36*
CCc1ccc(C(=O)c2cn(CC(=O)Nc3ccc4c(c3)OCO4)c3cc(OC)c(OC)cc3c2=O)cc1	-4	x	6	x	-8
Cc1ccc(C)c(C(=O)C(C)Sc2nc3nn(-c4ccccc4)c(=O)c-3c3n2CCCCC3)c1 (stereo not given)	2	3	4	0	-36*
O=C(CN1CCCCCCC1)N/N=C/c1ccc(F)cc1F	2	-12	5	7	-32*
CCOc1cccc(C(=O)Nc2ccc(NC(=O)c3cc4ccccc4o3)c(OC)c2)c1	-3	-16	7	4	-39*
SMILES	D1 PAM	TRPV1 PAM	D1 agonist	TRPV1 agonist	D1 antagonist
Cn1nnnc1Sc1ncnc2scc(-c3ccccc3C(F)(F)F)c12	8	-15	1	u	-36*!
CCN(c1ccccc1)S(=O)(=O)c1ccc2[nH]cc(C(=O)NCc3ccc(C)cc3)c(=O)c2c1	-5	x	2	x	0
Cc1cc2c(cc3c(SCc4ccc(Cl)cc4)nncn32)o1	-4	x	0	x	-17
Cn1c(C(=O)NCc2ccc(Cl)cc2)cc2c(=O)n(C)c3ccccc3c21	-2	x	-1	x	3
COc1cc(C)c(C(=O)Oc2cc(C)c(C(=O)O)c(O)c2C)c(OC)c1C	-5	27	-2	-5	-66*
Cc1ccc(C(=O)CSc2nc3ccccc3c(=O)[nH]2)cc1	-2	-4	0	-5	-30*
COC(=O)c1cc2occc2n1Cc1nc(-c2cccc(Br)c2)oc1C	-4	x	2	x	-1
CC(C)OCC(O)CN1CCC(Cc2ccccc2)CC1 (stereo not given)	2	8	0	2	-2
COc1ccc(NS(=O)(=O)c2cccc(NC(=O)c3cnccn3)c2)cc1Br	-3	-7	7	5	-31*
CC1=C(C(N)=O)C(c2cccc(C)c2)n2nc(-c3cccc(C)c3)nc2N1 (stereo not given)	0	x	2	x	1
CCCS(=O)(=O)N1CCCC(C(=O)Oc2ccccc2Cl)C1 (stereo not given)	-8	3	0	18	29
Cc1ccccc1C1C(C#N)=C2N=C(N)c3c(sc4c3CCCCC4)N2C2=C1C(=O)CCC2 (stereo not given)	-2	14	2	8	-42*
CC(=O)Nc1ccc(S(=O)(=O)Nc2nc3ccccc3nc2Nc2ccc3ccccc3c2)cc1	-3	9	5	8	-2
Cc1ccc(/C=C/c2onc(C)c2S(=O)(=O)N2CCC(C(=O)N3CCC(N(C)C(C)C)CC3)CC2)cc1	-1	x	21	x	-20
COC(=O)c1ccc(COC(=O)C(NC(=O)Cc2ccccc2)C(C)C)cc1 (stereo not given)	2	1	6	28	-32*
COc1ccc(S(=O)(=O)c2c(Nc3ccccc3F)sc(C(=O)c3cccc(OC)c3)c2N)cc1	-1	x	80*	x	0
CCN(CC)S(=O)(=O)c1ccc2c(c1)N(CC(=O)Nc1ccc(F)cc1F)C(=O)C1CCCN21 (stereo not given)	1	x	3	x	-32*
CCOC(=O)c1cc(-c2ccc(OC)c(S(=O)(=O)NC3CCCCC3)c2)on1	-5	x	6	x	-26
CCOC(=O)C1=C(C)NC(C)=C(C(=O)OCC)C1c1ccc(O)cc1	-7	5	0	3	-36*

Screens (PubChem BioAssay)
